According to PubChem BioAssay (Tox21):
Results filed as inconclusive are left out. Activity calls are given as the source filed them. Unless noted, calls come from the whole dose curve; as a rule, active = well fitted curve in the direction sought with a large enough effect in the repeat runs; inconclusive = weak or mixed curves; inactive = no such curve, though single readings can be large; an effect the other way counts as inactive or inconclusive.

What was measured:
[1] = qHTS assay to identify aromatase inhibitors - cell viability counter screen (AID 743084); conditions: MCF-7 aro ERE viability, CellTiter-Fluor, 24 h; series mostly up to 70.3 µM;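 note: cells stimulated with testosterone during compound exposure; nearly all actives have a fitted effect of over 55% in size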
[2] = biological target: Aryl hydrocarbon receptor (Homo sapiens) (UniProt P35869); assay: qHTS assay to identify small molecule that activate the aryl hydrocarbon receptor (AhR) signaling pathway (AID 743085); conditions: HepG2 AhR-luc (HG2L7.5c1), luciferase, 24 h; series mostly up to 70.3 µM;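 note: HG2L7.5c1 human HepG2 liver cells with stably integrated DRE-driven firefly reporter; nearly all actives have a fitted effect of over 15% in size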
Procedure, shortened: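 Compounds were tested in HepG2 hepatocellular carcinoma cells harbouring a stably integrated luciferase gene under control of 20 DREs. Increased reporter signal after 24 h treatment at 37C was taken as AhR activation.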

[3] = qHTS assay to identify small molecule that activate the aryl hydrocarbon receptor (AhR) signaling pathway - cell viability counter screen (AID 743086); conditions: HepG2-AhR-luc viability, CellTiter-Fluor, 24 h; series mostly up to 70.3 µM;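 note: HepG2 liver cells carrying the AhR DRE luciferase reporter; nearly all actives have a fitted effect of over 45% in size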
Procedure, shortened: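 HepG2-AhR-luc (HG2L7.5c1) cells, 4000/well, were preincubated 5 h at 37C, exposed to compound in qHTS format for 24 hr at 37C, then given CellTiter-Fluor for 30 min; viability was read as fluorescence in the reporter wells.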

[4] = biological target: Peroxisome proliferator-activated receptor gamma (Homo sapiens) (UniProt P37231); assay: qHTS assay to identify small molecule agonists of the peroxisome proliferator-activated receptor gamma (PPARg) signaling pathway (AID 743094; active = well fitted activation curve with a large enough effect in the signal ratio in the repeat runs, not every such curve was filed as active; the % refers to the signal ratio); conditions: HEK293H PPARg-UAS-bla, beta-lactamase FRET ratio, 17 h; series mostly up to 57 µM
Procedure, shortened: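 GeneBLAzer PPARg UAS-bla HEK293H cells were plated, rested 5 h, then exposed to compounds for 17 h at 37C. Beta-lactamase activity was read by LiveBLAzer B/G FRET substrate fluorescence after 1 h at room temperature.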

[5] = biological target: Peroxisome proliferator-activated receptor gamma (Homo sapiens) (UniProt P37231); assay: qHTS assay to identify small molecule antagonists of the peroxisome proliferator-activated receptor gamma (PPARg) signaling pathway (AID 743191; calls by dose curve; note: nearly all actives have a fitted effect of over 30% in size); conditions: HEK293H PPARg-UAS-bla, beta-lactamase ratio, antagonist, 17 h; series mostly up to 62.6 µM
Procedure, shortened: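 GeneBLAzer PPARg UAS-bla HEK293H cells carrying a UAS-driven beta-lactamase reporter were plated at 3000 cells/well, preincubated 5 h at 37C, then given compound for 17 h at 37C; LiveBLAzer B/G FRET substrate was read after 1 h at room temperature.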

[6] = qHTS assay for small molecule agonists of the antioxidant response element (ARE) signaling pathway (AID 743202; active = well fitted activation curve with a large enough effect in the signal ratio in the repeat runs, not every such curve was filed as active; the % refers to the signal ratio); conditions: HepG2 ARE-bla reporter, beta-lactamase FRET, 16 h; series mostly up to 73.3 µM
Procedure, shortened: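 Read-out: LiveBLAzer B/G FRET substrate fluorescence after 2 h at room temperature, following 16 h compound treatment at 37 C of HepG2 cells carrying an ARE-driven beta-lactamase reporter.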

[7] = qHTS assay for small molecule agonists of the antioxidant response element (ARE) signaling pathway - cell viability counter screen (AID 743203; calls by dose curve; note: nearly all actives have a fitted effect of over 55% in size); conditions: ARE-bla HepG2 viability, CellTiter-Glo luminescence, 16 h; series mostly up to 73.3 µM
Procedure, shortened: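 ARE-bla HepG2 cells were plated, rested 5 h at 37C/5% CO2, then exposed to compounds in DMSO for 16 h. Viability was read as CellTiter-Glo luminescence after 30 min at room temperature, in the same wells as the ARE screen.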

[8] = qHTS assay for small molecule activators of the heat shock response signaling pathway - cell viability counter screen (AID 743209); conditions: HSE-bla HeLa viability, CellTiter-Glo luminescence, 5 h; series mostly up to 62.6 µM; note: nearly all actives have a fitted effect of over 50% in size
Procedure, shortened: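 HSE-bla HeLa cells plated overnight, then exposed to Tox21 compounds (23 nL in DMSO) for 5 h at 37 C. After the bla reporter read, CellTiter-Glo was added in the same wells and luminescence read after 30 min at room temperature.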

[9] = qHTS assay for small molecule activators of the heat shock response signaling pathway (AID 743210; active = well fitted activation curve with a large enough effect in the signal ratio in the repeat runs, with a control signal flat, not every such curve was filed as active; the % refers to the signal ratio); conditions: HeLa HSE-bla reporter, beta-lactamase ratio, 5 h; series mostly up to 62.6 µM
Procedure, shortened: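 HSE-bla HeLa cells (beta-lactamase reporter under heat shock response elements) were exposed to compounds for 5 h at 37 C, then loaded with LiveBLAzer B/G FRET substrate for 2.5 h at room temperature before fluorescence reading.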

[10] = qHTS assay to identify small molecule antagonists of the peroxisome proliferator-activated receptor gamma (PPARg) signaling pathway - cell viability counter screen (AID 743194); conditions: PPARg-bla HEK293H viability, CellTiter-Glo luminescence, 17 h, co-treated with 50 nM rosiglitazone; series mostly up to 62.6 µM; note: nearly all actives have a fitted effect of over 55% in size
Procedure, shortened: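 PPARg-UAS-bla HEK293H cells were plated, rested 5 h at 37 C, then treated with compounds plus rosiglitazone (50 nM final) for 17 h at 37 C; viability was then read by CellTiter-Glo luminescence after 30 min at room temperature.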

Measured: Potency

Sequence of Peroxisome proliferator-activated receptor gamma (Homo sapiens) (P37231 whole entry, looked up): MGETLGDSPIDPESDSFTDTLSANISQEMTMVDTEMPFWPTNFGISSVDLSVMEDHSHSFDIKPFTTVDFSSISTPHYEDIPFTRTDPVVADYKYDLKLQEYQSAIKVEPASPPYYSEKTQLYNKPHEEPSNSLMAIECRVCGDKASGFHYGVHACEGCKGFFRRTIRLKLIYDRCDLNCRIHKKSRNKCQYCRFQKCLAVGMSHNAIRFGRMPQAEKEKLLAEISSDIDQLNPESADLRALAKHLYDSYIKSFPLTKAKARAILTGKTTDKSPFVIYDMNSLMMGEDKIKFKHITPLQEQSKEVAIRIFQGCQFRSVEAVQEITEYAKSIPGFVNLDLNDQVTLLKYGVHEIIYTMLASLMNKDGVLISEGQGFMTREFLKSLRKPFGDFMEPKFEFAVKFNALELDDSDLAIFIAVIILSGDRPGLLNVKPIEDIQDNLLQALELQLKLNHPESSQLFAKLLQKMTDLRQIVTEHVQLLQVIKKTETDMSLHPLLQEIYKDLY
Sequence of Aryl hydrocarbon receptor (Homo sapiens) (P35869 whole entry, looked up): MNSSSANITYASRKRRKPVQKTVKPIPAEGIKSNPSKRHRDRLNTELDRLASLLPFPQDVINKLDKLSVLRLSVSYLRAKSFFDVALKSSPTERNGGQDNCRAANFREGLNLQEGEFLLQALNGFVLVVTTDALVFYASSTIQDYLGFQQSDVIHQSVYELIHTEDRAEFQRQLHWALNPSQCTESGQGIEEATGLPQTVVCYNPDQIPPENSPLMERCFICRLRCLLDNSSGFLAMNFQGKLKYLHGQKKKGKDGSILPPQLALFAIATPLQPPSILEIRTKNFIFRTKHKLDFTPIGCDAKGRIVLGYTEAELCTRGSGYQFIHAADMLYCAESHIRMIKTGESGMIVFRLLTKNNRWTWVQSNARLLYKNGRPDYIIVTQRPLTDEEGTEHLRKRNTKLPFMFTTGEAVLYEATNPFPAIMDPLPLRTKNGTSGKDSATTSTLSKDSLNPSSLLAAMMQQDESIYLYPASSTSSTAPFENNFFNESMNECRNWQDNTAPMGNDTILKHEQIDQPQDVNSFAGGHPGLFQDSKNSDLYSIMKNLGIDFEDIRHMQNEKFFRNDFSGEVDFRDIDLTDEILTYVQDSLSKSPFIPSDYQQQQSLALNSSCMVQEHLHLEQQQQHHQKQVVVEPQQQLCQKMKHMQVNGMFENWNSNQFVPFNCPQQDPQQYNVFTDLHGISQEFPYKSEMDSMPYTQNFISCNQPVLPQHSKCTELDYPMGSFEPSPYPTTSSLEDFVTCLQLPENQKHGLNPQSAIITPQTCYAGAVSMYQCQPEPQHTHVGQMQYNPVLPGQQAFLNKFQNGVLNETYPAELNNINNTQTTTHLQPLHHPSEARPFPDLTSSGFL

CCC(C=O)CC
not listed: [10]
inactive: all other assays above

COc1ccc(OC)c(Cl)c1
not listed: [6]
inactive: all other assays above

CC(C)CC(C)CC(C)CC(C)COC(=O)c1ccccc1C(=O)OCC(C)CC(C)CC(C)CC(C)C (centres undefined)
not listed: [5] | [9]
inactive: all other assays above

Nc1ncnc(Nc2ccccc2)n1
not listed: [6] | [8]
inactive: all other assays above

CCNC(=O)C1CC(C)CCC1C(C)C (centres undefined)
not listed: [6]
inactive: all other assays above

O=C1c2ccccc2C(=O)C1c1ccccc1
not listed: [9] | [10]
inactive: all other assays above

CCCC/C=C/C=C\C=O
inactive: [1] | [2] | [3] | [4] | [10] | [8]

CNS(=O)(=O)CCc1ccc2[nH]cc(C3CCN(C)CC3)c2c1
not listed: [5] | [8]
inactive: all other assays above

Cc1cccc2nccnc12
not listed: [5] | [7]
inactive: all other assays above

COc1ccc(Br)c(C)c1
not listed: [5]
inactive: all other assays above

COc1ccc2c(c1)C(=O)N(CCc1ccc(S(=O)(=O)NC(=O)NC3CCCCC3)cc1)C(=O)C2(C)C
not listed: [5] | [6] | [9]
inactive: all other assays above

CC(C)=O
not listed: [5]
inactive: all other assays above

CCCCCCCC/C=C\CCCCCCCC(=O)OCCCC
not listed: [5]
inactive: all other assays above

CCCCCCCCC1CCC(=O)O1 (centres undefined)
not listed: [5] | [6] | [8]
inactive: all other assays above
